Assay outcomes (PubChem)
An excerpt weighted towards active compounds, which were near 3.5% of everything screened.
GPR151 activ: activators of human GPR151; 1% of 650,000 active; activation, % at 11.2 µM; AID 1508602; PathHunter beta-arrestin GPR151 cells, luminescence; in the data active means activation above about 4.9%;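 further: 0% = median of compound wells and 100% = cells with positive control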
TEAD-YAP inh: TEAD-YAP interaction inhibition | AID 1259422 | 1.4% of 640,000 active | HEK-TIYL cells, TEAD-Gal4/YAP UAS-luciferase luminescence | inhibition, % at 9.12 µM; in the data active means inhibition above about 32%;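 further: 0% = median of test compound wells and 100% = reference inhibitor wells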
FBW7 act: human FBW7 E3 ligase activation, primary screen | Q969H0 | AlphaScreen FBW7–phospho-cyclin E peptide binding, activator screen | normalized activity (activation), % at 26.1 µM | 0.13% of 650,000 active | AID 1259310; in the data active means normalized activity above about 1.9%;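 further: purified mutant Fbw7 with reduced substrate affinity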
Target sequence (Q969H0 whole entry, looked up): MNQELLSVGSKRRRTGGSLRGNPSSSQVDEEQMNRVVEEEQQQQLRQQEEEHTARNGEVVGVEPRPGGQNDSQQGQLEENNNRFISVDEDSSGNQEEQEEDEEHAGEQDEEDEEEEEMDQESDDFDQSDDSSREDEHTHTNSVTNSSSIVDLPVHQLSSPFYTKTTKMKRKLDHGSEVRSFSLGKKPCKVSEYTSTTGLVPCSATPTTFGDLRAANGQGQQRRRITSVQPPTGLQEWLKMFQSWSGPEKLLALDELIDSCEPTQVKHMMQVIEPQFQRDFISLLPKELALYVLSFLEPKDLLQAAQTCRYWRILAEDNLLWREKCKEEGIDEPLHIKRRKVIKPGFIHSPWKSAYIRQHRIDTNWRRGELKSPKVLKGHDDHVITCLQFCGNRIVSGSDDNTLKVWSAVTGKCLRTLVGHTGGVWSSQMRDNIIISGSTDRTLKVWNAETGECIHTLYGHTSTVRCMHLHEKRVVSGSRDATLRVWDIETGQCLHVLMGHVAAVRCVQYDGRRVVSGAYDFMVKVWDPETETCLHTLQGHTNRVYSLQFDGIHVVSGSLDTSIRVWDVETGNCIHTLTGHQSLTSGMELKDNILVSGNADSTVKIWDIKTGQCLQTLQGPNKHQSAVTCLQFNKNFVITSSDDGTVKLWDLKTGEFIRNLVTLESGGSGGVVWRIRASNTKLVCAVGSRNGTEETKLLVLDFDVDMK
MITF primary: blocks human microphthalmia-associated transcription factor; inhibition, % at 2.6 µM; AID 1259374; O75030; AlphaScreen MITF homodimerization, bead proximity signal; 0.91% of 650,000 active; in the data active means inhibition above about 50%;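 further: 0% = vehicle wells with protein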
MITF confirm: confirmation of human MITF inhibitors. shares compounds with MITF primary. AlphaScreen MITF homodimerization, biotin/His-MITF beads. inhibition, % at 2.6 µM. 16% of 4,700 active;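 active means inhibition above a cutoff derived from the DMSO control wells, cut at about 28% in these data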;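 further: 0% = MITF dimer wells with DMSO only; inhibitors lower the bead chemiluminescence by keeping MITF from dimerizing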
AS interf ctr: counter-screen: compounds optically interfering with AlphaScreen | shares compounds with MITF primary | inhibition, % at 2.6 µM | LysRS AlphaScreen counterscreen, signal interference, triplicate | 7.6% of 4,700 active | AID 1259376;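 active means inhibition above a cutoff derived from the DMSO control wells, cut at about 30% in these data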
* = called active by the depositor; nt = not tested or not shown.

SMILES	GPR151 activ	TEAD-YAP inh	FBW7 act	MITF primary	MITF confirm	AS interf ctr
Cc1ccc(C)c(CN2CCC(CNC(=O)Nc3ccc4c(c3)OCCO4)CC2)c1	0.0	-4.3	-0.3	-1.0	nt	nt
CC1=C(C(=O)OC2CCCCC2)C(c2ccc(OCc3ccccc3)cc2)NC(=O)N1 (stereo unspecified)	-0.5	2.9	-0.1	54.9*	2.8	11.2
CN(C)S(=O)(=O)Nc1ccc(N2CCC(NCCc3cccs3)CC2)cc1	-0.4	5.7	-0.1	63.2*	10.9	13.8
CC1=C(C(=O)Nc2ccc(C)cn2)C(c2ccc(C)cc2)C2=C(CC(C)(C)CC2=O)N1 (stereo unspecified)	0.5	8.1	0.0	9.9	nt	nt
O=C(/C=C/c1ccccc1)N1CCN(c2ccc(F)cc2)CC1	-0.1	-6.4	-0.1	-5.0	nt	nt
Cn1c(=NC(=O)c2cccs2)sc2cc3c(cc21)OCCO3	-0.2	25.9	0.5	-14.2	nt	nt
CCC(Oc1ccccc1)C(=O)Nc1ccc(NC(C)=O)cc1 (stereo unspecified)	2.2	12.8	0.0	9.8	nt	nt
COc1cccc(N(C(=O)CN2C(=O)c3ccccc3C2=O)c2nc3ccccc3s2)c1	-2.2	-18.8	-0.3	-2.1	nt	nt
O=C(Nc1nc2c(s1)COc1ccccc1-2)C1CCCN1S(=O)(=O)c1ccc(Cl)cc1 (stereo unspecified)	1.3	8.4	-0.1	51.9*	-0.3	-4.3
CC(C)(C)P(=NC(=S)Nc1ccccc1)(N1CCOCC1)N1CCOCC1	-1.6	1.6	-0.1	0.4	nt	nt
COc1ccc2c(c1OC)C(=O)OC2Nc1ccccc1 (stereo unspecified)	-0.2	-2.2	0.5	7.3	nt	nt
c1ccc(CN2CCN(C3CCCCC3)CC2)nc1	-2.3	5.0	0.7	59.9*	12.1	9.9
O=C(c1cc(Cc2ccccc2)no1)N1CCCC1	0.1	-17.3	0.1	52.7*	-5.0	-0.9
CCOc1cc(CN2CCN(Cc3ccccc3C)CC2)ccc1OC	0.9	2.3	-0.2	51.9*	1.9	14.8
CCc1ccccc1Nc1nc(-c2cccc(NC(C)=O)c2)cs1	4.6	-1.8	-0.1	53.5*	7.2	14.5
O=C(COc1ccc(Cl)cc1)Nc1nnc(-c2ccc(Cl)cc2)o1	1.4	1.2	0.0	0.5	nt	nt
CCN1CCN(CCOc2cccc(C(F)(F)F)c2)CC1	-0.2	1.8	-0.3	60.7*	1.0	11.0
C=CCn1c(CCC(=O)OC)nc2ccccc21	3.3	-1.0	-0.1	-0.7	nt	nt
CCC(=O)c1ccccc1OCCCCN1CCN(C)CC1	-0.1	7.9	0.1	-19.6	nt	nt
Cc1cccc(Oc2ccc(NC(=O)c3ccccc3C(=O)O)cc2)c1C	1.7	5.5	-0.4	0.5	nt	nt
O=C(NCCCn1ccnc1)c1ccc(OC2CCN(CCc3ccccc3)CC2)cc1	3.8	0.9	0.1	68.5*	-1.4	-5.5
Cc1cccc(NC(=O)COc2ccc(Cl)cc2Cl)c1	-0.9	-23.9	-0.1	-4.5	nt	nt
CCN(CC)C(=O)C1CCCN(Cc2ccc([N+](=O)[O-])o2)C1 (stereo unspecified)	0.9	13.7	0.5	56.4*	3.5	9.2
CCC(=O)c1ccccc1OCCCCn1cncn1	0.2	1.8	-0.4	73.6*	8.8	19.5
Fc1cccc(CN2CCN(C3CCCC3)CC2)c1	0.0	3.0	0.0	52.0*	-17.1	-8.0
SMILES	GPR151 activ	TEAD-YAP inh	FBW7 act	MITF primary	MITF confirm	AS interf ctr
CC(C)(C)c1ccc(Cn2c(=N)n(CC(=O)c3ccc([N+](=O)[O-])cc3)c3ccccc32)cc1	-0.5	-4.2	-0.3	0.9	nt	nt
COc1cc(CN2CCN(Cc3cccc4ccccc34)CC2)c([N+](=O)[O-])cc1OC	2.3	-15.4	-0.2	70.1*	11.9	0.1
COC(=O)c1cc(NC(=O)c2ccccc2O)cc(C(=O)OC)c1	2.4	4.9	-0.1	0.5	nt	nt
Cc1noc(C)c1S(=O)(=O)N1CCN(Cc2nc(C(C)(C)C)cs2)CC1	1.7	0.2	0.0	0.1	nt	nt
Cc1ccc2nc(-c3ccc(C)c(NC(=O)c4ccc(Cl)cc4Cl)c3)oc2c1	-0.1	-36.3	0.0	-13.4	nt	nt
COc1ccc(C2CC(c3cccs3)=NN2C(=O)CSc2nnc(CNC(=O)COc3ccccc3)n2-c2cccc(Cl)c2)cc1 (stereo unspecified)	-0.6	9.3	0.1	1.9	nt	nt
Cc1ccc(OCCn2cncn2)c(I)c1	-0.4	-1.4	0.8	60.1*	7.5	11.5
Cc1cc(C)cc(CN2CCN(c3ccc4c(c3)OCO4)C2=O)c1	-0.8	-10.4	-0.1	13.4	nt	nt
CC(=O)NCC1CCC2(CCN(Cc3ccc4ccccc4c3)CC2)O1 (stereo unspecified)	-0.3	-7.2	-0.3	-5.4	nt	nt
COc1ccc(-n2nc(C(=O)NCC(=O)N3CCCC3)c3ccccc3c2=O)c(OC)c1	-1.0	-2.3	0.2	17.2	nt	nt
O=[N+]([O-])c1ccccc1S(=O)(=O)N1CCN(Cc2cccc(F)c2)CC1	0.0	-0.4	-0.1	56.2*	7.6	14.2
COC(=O)c1ccc(OCC2c3cc(OC)c(OC)cc3CCN2C(=O)c2c(F)cccc2F)cc1 (stereo unspecified)	-0.5	-4.7	0.0	-3.2	nt	nt
CCn1c2ccccc2c2cc(CN3CCN(Cc4cc(OC)c(OC)cc4[N+](=O)[O-])CC3)ccc21	0.7	4.6	-0.2	81.7*	3.5	21.1
Nc1ncc(-c2ccco2)nc1N1CCC(C(=O)O)CC1	0.5	6.8	-0.5	73.1*	21.6	12.2
CCCCOC(=O)CSC1=C(C#N)C(c2ccc(Cl)cc2)CC(=O)N1 (stereo unspecified)	-0.8	1.9	0.0	6.0	nt	nt
COc1ccc(/C(N)=N/OC(=O)c2ccc(C(C)(C)C)cc2)cc1	-1.2	8.4	0.5	11.4	nt	nt
CCOc1cc(/C=C2\SC(=S)N(CCOC)C2=O)ccc1O	-0.5	4.6	0.7	17.1	nt	nt
COC(=O)c1c(C)cc(=O)oc1C	3.7	3.7	0.0	-0.2	nt	nt
c1ccc(CN2CCN(C3CCCCCC3)CC2)nc1	-0.6	3.9	0.5	66.9*	-9.2	14.6
CCN(CC)C(=O)c1ccc2c(=O)n(-c3cccc(C(F)(F)F)c3)c(=S)[nH]c2c1	0.2	0.5	0.0	1.8	nt	nt
CCN1C(=O)/C(=C/c2ccco2)S/C1=N/S(=O)(=O)c1ccc(C)cc1	0.4	-3.5	0.1	52.9*	9.8	5.3
N#C/C(=C\c1ccccc1Cl)c1nc(-c2ccccc2)cs1	-0.5	-21.8	0.2	-1.9	nt	nt
CC(=O)N1CCN(c2nc(-c3ccccc3)nc3sc4c(c23)CCCC4)CC1	0.2	-7.3	-0.1	-6.0	nt	nt
COc1ccccc1CN1CCN(C(=O)c2cccnc2)CC1	0.8	-0.2	0.0	57.4*	5.8	-8.1
FC(F)(F)c1cccc(CNc2cc(-c3csc4ccccc34)ncn2)c1	3.3	-3.3	0.3	61.8*	-3.4	0.3
CN1CCCN(Cc2cc(F)ccc2F)CC1	-1.0	12.1	0.9	69.6*	-2.6	2.1
COC(=O)CN1C(=O)C2(C(C#N)=C(N)OC3=C2C(=O)CCC3)c2ccccc21 (stereo unspecified)	0.4	-1.3	0.1	-1.2	nt	nt
COc1ccccc1COCC(O)CNCc1ccncc1 (stereo unspecified)	-0.1	3.1	0.0	70.5*	7.8	14.8
Cc1ccc(NC(=O)CN2CCC(C(=O)NCc3cccs3)CC2)cc1	-0.2	1.3	0.0	113.8*	-3.6	-3.5
